Bioassay records (PubChem)
The list is not random: actives were taken first. Their share in the collection is about 3.4%.
NPSR antagonist = blocks cAMP signaling of the human neuropeptide S receptor | CHO-NPSR cells, cAMP TR-FRET, antagonist mode | Potency, µM (titrated, usually from 38.3 µM), for the others: at the top dose activity change, negative = inhibition, usual class: inhibitors | 220,000 compounds, 1% hits | AID 1461; note: potency is the fitted concentration of half-maximal effect; % is set by controls: 0 for no effect and ±100 for the full control effect; nearly all actives have a fitted effect of over 50% in size
Target sequence (Q6W5P4 whole entry, looked up): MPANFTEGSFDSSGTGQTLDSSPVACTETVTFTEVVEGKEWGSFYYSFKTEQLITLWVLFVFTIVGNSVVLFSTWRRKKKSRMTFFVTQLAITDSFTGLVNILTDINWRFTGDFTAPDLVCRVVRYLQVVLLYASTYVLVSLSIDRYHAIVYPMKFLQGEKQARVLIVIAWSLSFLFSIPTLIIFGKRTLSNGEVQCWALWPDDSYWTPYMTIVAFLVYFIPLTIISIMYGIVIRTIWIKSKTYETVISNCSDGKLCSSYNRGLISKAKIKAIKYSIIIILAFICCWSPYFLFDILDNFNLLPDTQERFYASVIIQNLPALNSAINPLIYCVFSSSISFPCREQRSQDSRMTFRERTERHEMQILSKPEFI
IMPase inh = membrane-permeable compound that blocks inositol monophosphatase; P97697; CHO-M1 cells, IP1 accumulation, HTRF TR-FRET ratio; inhibition (IP1 accumulation), % at 46.1 µM; 120,000 tested, under 10 active; active = well fitted curve in the direction sought with a large enough effect in the signal ratio, not every such curve was filed as active; inconclusive = small, poorly fitted or top-dose-only effect, or a change in a side signal; inactive = no such curve, though single readings can be large or run the other way; the % refers to the signal ratio;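 note: cells stimulated with carbachol in lithium chloride buffer; plate controls were DMSO basal wells for no effect and reference inhibitor wells for full effect; higher means more IMPase inhibition seen as more IP1 and lower FRET ratio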
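Measured: the HTRF emission ratio (665/620 nm) plus the 620 nm donor channel, each fitted to the Hill equation to give AC50. Cells were CHO-M1 given compounds up to 46 uM and a 30 min carbachol stimulation at 37C.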
PNC assembly inh = blocks assembly of the perinucleolar compartment | PC3M PTB-GFP, PNC prevalence imaging, 16 h; active compounds read low | activity change (PNC), negative = inhibition, % at 10 µM | 140,000 compounds, 3.1% hits;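 active = readout at or below -70, meaning at least 70% loss of cells showing the perinucleolar compartment, a nuclear body marking cancer cells; inconclusive = readout between -30 and a set limit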;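 note: plate controls were DMSO wells for no effect and camptothecin positive control wells for full effect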
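Compounds are pinned in duplicate onto adhered PC3M cells stably expressing GFP-tagged PTB and incubated 16 h at 37 C. Cells are then fixed, nuclei stained with Hoechst, and PNC-positive cells counted.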
HTT aggregate = inhibitors of mutant huntingtin aggregate formation in PC12 cells. Potency, µM (series often up to 46.1 µM), for the others: at the top dose activity change, negative = inhibition, most hits filed as inhibitors. AID 1688. PC12 HttQ103-GFP aggregates, Acumen cytometry, 40 h. 220,000 compounds, 1.1% hits; note: potency is the fitted concentration of half-maximal effect; % is set by controls: 0 for no effect and ±100 for the full control effect; nearly all actives have a fitted effect of over 60% in size
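Steps: seed 1500 PC12 HTTQ103-GFP cells/well; add tebufenozide, 100 nM final; add compound titration; add ATPLite reagent; quantify GFP aggregates by laser scanning cytometry.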
HTT cytoprotect = cytoprotection in Huntington HTT-Q103 PC12 cell model | 230,000 compounds, 0.14% hits | Potency, µM (series often up to 56.4 µM), without a hit: cytoprotection (ATP increase), usual class: activators | PC12 HTT-Q103 induced, cytoprotection, ATP luminescence, 40 h; note: potency is the fitted concentration of half-maximal effect; % of control where 0% means no effect; nearly all actives have a fitted effect of over 45% in size
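Compounds added alongside 100 nM tebufenozide, which induces toxic Q103 huntingtin exon 1-GFP in stable PC12 cells; surviving cells quantified by luminescent ATP measurement. Medium: phenol red-free DMEM, 5% equine and 5% calf serum.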
IMPase Li inh = membrane-permeable IMPase blocker, potentiated with lithium; CHO-M1 cells, IP1 TR-FRET (IP-One), carbachol + lithium; Potency, µM (titrated, usually from 59.4 µM), without a hit: at the top dose activity, negative = IMPase inhibition, hits mostly inhibitors; 210,000 compounds, 0.35% hits;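 note: IP1 builds up when IMPase is blocked and the TR-FRET signal falls; potency is the fitted concentration of half-maximal effect; plate controls were basal vehicle for no effect and high inhibitor control for full effect; nearly all actives have a fitted effect of over 50% in size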
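CHO-M1, 2000 cells/well, 16–30 h culture; cpd + low Li+, 30 min 37C; lysis with d2-IP1/Eu-anti-IP1 Ab, 10 min RT; TR-FRET 665/620 ratio and 620 channel; AC50 via Hill.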
Numbers without * were called inactive; ? = inconclusive; / = no result given; [ ] = remark or other dose. Unless noted, calls come from the whole dose curve; as a rule, active = well fitted curve in the direction sought with a large enough effect; inconclusive = small, poorly fitted or top-dose-only effect, or another doubt; inactive = no such curve, though single readings can be large; an effect the other way counts as inactive or inconclusive.

SMILES	NPSR antagonist	IMPase inh	PNC assembly inh	HTT aggregate	HTT cytoprotect	IMPase Li inh
CCCCNCC	/	/	/	/	10%	4%
Cc1ccc(C2C(C=Nc3c(C)n(C)n(-c4ccccc4)c3=O)=C(c3ccccc3)Oc3ccccc32)cc1 (stereo not drawn)	-17%[46.1 µM]	-6	?	22µM*	-38%	5%[38.3 µM]
O=C(NNc1nc2cc3c(cc2s1)OCO3)c1ccc(F)cc1	5%	/	-119*	4%	/	7%
CCCC(=O)NC(c1ccccc1OC)c1ccc2cccnc2c1O (stereo not drawn)	33%	/	/	?	-73%[10 µM]	15%
C=CCN1C(=O)N/C(=C/c2ccc(N3CCOCC3)o2)C1=O	-43%	/	48	5µM*	/	45%
COc1ccc(CNC(=O)c2csc(Cc3ccc(Cl)cc3)n2)cc1	-17%[46.1 µM]	-2	-106*	?	-36%	3%[38.3 µM]
Cc1cccc(Nc2ncnc3ccccc23)c1	5%[46.1 µM]	4	?	13µM*	-7%[10 µM]	16%[38.3 µM]
CCN1/C(=C/c2sc(-c3ccccc3C)c[n+]2C)Sc2ccccc21	-16%	/	/	2.2µM*	-130%	20%
N#Cc1nc(-c2ccco2)oc1N1CCN(c2cccc(Cl)c2)CC1	?	3	-82*	6%	15%[10 µM]	40%[38.3 µM]
NC1=NCC2c3ccccc3Cc3ccccc3N12 (stereo not drawn)	/	/	/	-1%	13%	/
CC(=O)Nn1cc2c(c1-c1ccccc1)c(=O)n(C)c(=O)n2C	-21%[46.1 µM]	-5	-138*	7%[9.22 µM]	2%	-7%[38.3 µM]
COC(=O)C(c1ccccc1Cl)N1CCc2sccc2C1 (stereo not drawn)	/	/	/	7%	-9%	14%
COC(=O)c1ccccc1NC(=O)CSc1n[nH]c(C)n1	-4%[46.1 µM]	2	-100*	21%	11%[10 µM]	4%
O=S1(=O)CCC(NC(=S)N2CCOCC2)C1 (stereo not drawn)	17%	/	-102*	-6%	-6%[10 µM]	-8%
COC(=O)[C@@H]1CC[C@H](C)[C@@H](c2ccc(C)cc2)N1C(=O)c1ccc(/C=N\O[C@@H]2O[C@H](COC(C)=O)[C@H](OC(C)=O)[C@H](OC(C)=O)[C@H]2OC(C)=O)cc1	/	/	/	/	-9%[10 µM]	/
O=c1c2c3nc4ccccc4nc3n(/N=C/c3cccs3)c2ncn1-c1ccccc1	?	-4	10	1.8µM*	-8%[0.074 µM]	8%[38.3 µM]
O=C(COc1ccccc1)N1CCN=C1c1ccccc1	-3%[46.1 µM]	-7	13	-24%	-5%[0.074 µM]	-5%[38.3 µM]
CCn1c2ccc(OC)cc2c2nc3ccccc3nc21	?	15	193	-7%	3%[10 µM]	5%
CCCn1c(SCC(=O)N2CCCCC2)nnc1-c1ccccn1	2%	/	/	0%	-28%	7%
Cc1nn(-c2ccccc2)nc1C(=O)Nc1nnc(C(F)(F)F)s1	14%	/	/	-1%[9.22 µM]	-21%[10 µM]	/
CCCC/C=C/C(NC(=O)CCc1ccccc1)c1ccccc1 (stereo not drawn)	-30%	/	-119*	-11%	0%	20%
CCCCP(=O)(CCCC)CCP(=O)(c1ccccc1)c1ccccc1	-6%[46.1 µM]	-1	18	-19%	-3%[10 µM]	/
Cc1noc(C)c1-c1cc(N2CCNCC2)ncn1	/	/	/	/	15%	-9%
CCOC(=O)c1cccc(NC(=O)CNS(=O)(=O)c2cccs2)c1	-7%[46.1 µM]	1	-100*	-11%	-16%[10 µM]	-2%
COc1cccc([C@@H]2Oc3ccc(OC)cc3C[C@H]2OC(=O)N[C@H](C)C2CCCCC2)c1	/	/	/	/	?	28%
Cc1ccc2nc3nc4ccc[nH]c4cc3c2c1	/	/	/	/	11%[10 µM]	/
